Among all 1,400 compounds or so, about 380 (27%) were called active.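 How the source made its calls: active means mean inhibition above 50% across duplicate retests at 10 µM; inactive means the rest.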 The list shows a part of the results.
Assay: yeast NALP1 reporter signal suppression – S. cerevisiae, luminescence, single concentration, NALP1 inhibitor project, confirmation (AID 488841);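 further: plate controls were DMSO in galactose medium for no effect and cells in plain SD medium for full effect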
Conditions: S. cerevisiae NALP1/ASC/Caspase-1 reporter, beta-gal luminescence; at 10 µM; active compounds read high
In the case of CCCCN(Cc1ccccc1)C1CCN(CCc2ccccc2)CC1, the inhibition was 55.1% (active). For Cc1ccc(S(=O)(=O)NC(CC(=O)N2CCC3(CC2)OCCO3)c2ccco2)cc1 (centres undefined), the inhibition was 37.2% (inactive). For Nc1c2c(nc3sc4c(c13)CCCC4)CCCCC2, the inhibition was 40.5% (inactive). In the case of Cc1ccc(Cn2cc(C=O)c(-c3ccc(C)cc3)n2)cc1, the inhibition was 59.5% (active). For C[C@H]1C[C@@H](C)C(=O)[C@@H]([C@H](O)CC2CC(=O)NC(=O)C2)C1, the inhibition was 99.8% (active). With CSc1ncc(Cl)c(C(=O)O)n1 (tested in a mixture with another compound) the inhibition was 21.1% (inactive). With COc1cc2c(cc1OC)CN(c1ccc([N+](=O)[O-])c(C(F)(F)F)c1)CC2 the inhibition was 45.4% (inactive). In the case of O=C(c1cc2c(s1)-c1ccccc1OC2)N1CCC2(CC1)OCCO2, the inhibition was 35.5% (inactive). With CCCCCn1c(=O)c(C(=O)Nc2nc3ccccc3[nH]2)c(O)c2ccccc21 the inhibition was 23.1% (inactive). In the case of CN1C2CCC1/C(=C/c1ccccn1)C(=O)/C2=C\c1ccccn1, the inhibition was 98% (active). In the case of CC1CCCC(C)N1/N=C/c1c[nH]c2ccc(Br)cc12 (centres undefined), the inhibition was 19.6% (inactive). In the case of COCCNCCOc1ccc(C(C)(C)c2ccccc2)cc1, the inhibition was 50.5% (active). In the case of CC(Cc1ccccc1)NC(=O)/C=C/c1ccc(Cl)cc1 (centres undefined), the inhibition was 50% (active). In the case of CC(Cc1ccccc1Sc1ccccc1)N(C)C (centres undefined), the inhibition was 34.8% (inactive). In the case of O=C1/C(=C/c2cccc([N+](=O)[O-])c2)N2CCC1CC2, the inhibition was 46.3% (inactive). For Nc1c2c(nc3sc4c(c13)CCCCC4)CCCC2, the inhibition was 84.5% (active). For CC(C)CCn1c(=O)c(C(=O)NCc2ccco2)c(O)c2ccccc21, the inhibition was 35% (inactive). With O=C1/C(=C/c2cc3c(cc2Cl)OCO3)N2CCC1CC2 the inhibition was 47.5% (inactive). For COc1cc(/C=C(/C)[N+](=O)[O-])ccc1OCc1ccccc1Cl, the inhibition was 73.4% (active). With Nc1cc(Cl)c2nonc2c1[N+](=O)[O-] the inhibition was 62.5% (active). In the case of CC(C)NS(=O)(=O)c1ccc(OCC(=O)N2CCN(C)CC2)cc1, the inhibition was 4.2% (inactive). For Cc1ccc(/C=C2\C(=O)NC(=O)N(CC3CCCO3)C2=O)s1 (centres undefined), the inhibition was 36.6% (inactive). For CN1/C(=C\C=C\C2=[N+](C)c3ccc4ccccc4c3C2(C)C)C(C)(C)c2ccccc21, the inhibition was 100% (active). In the case of CC1(C)C[C@H]2C=C(C=O)[C@]3(C=O)C[C@]3(C)[C@H]2C1, the inhibition was 32.4% (inactive). With Cc1ccc(-c2nc(N3CCOCC3)s[n+]2-c2ccccc2)cc1 the inhibition was 40.2% (inactive). With Cc1cc2ccccn2c1C(C[N+](=O)[O-])c1c(F)cccc1Cl (centres undefined) the inhibition was 71% (active). With CCOCCN1CCN(c2nnc3n2-c2ccc(Cl)cc2C(c2ccccc2Cl)=NC3)CC1 the inhibition was 32.9% (inactive). For Clc1ccc2nc3c(c(-c4ccccc4)c2c1)CNCC3, the inhibition was 46% (inactive). In the case of CN1CCN(c2ccc(N)c(N3CCN(C)CC3)c2)CC1, the inhibition was 33.6% (inactive). For Nc1ccc(C2(c3ccc(N)cc3)CN3CCC2CC3)cc1, the inhibition was 25.7% (inactive). With CNC(=O)Oc1ccc2ncccc2c1 the inhibition was 35.5% (inactive). With c1ccc2sc(NC3=NCCN3)nc2c1 the inhibition was 99.8% (active). In the case of CCOc1cc(CNCCc2c[nH]c3ccccc23)cc(Cl)c1OCC, the inhibition was 48% (inactive). For Cc1ccc(C)c(NC(=S)NCCc2cnc[nH]2)c1, the inhibition was 23.7% (inactive). With Fc1ccc(C(OCCN2CCCC2)c2ccc(Br)cc2)cc1 (centres undefined) the inhibition was 49.5% (inactive). In the case of O=C(c1ccccc1)C(CN1CCCC1)c1ccccc1 (centres undefined), the inhibition was 27.6% (inactive). For CN[C@H]1C[C@H]2O[C@@](C)([C@H]1OC)n1c3ccccc3c3c4c(c5c6ccccc6n2c5c31)C(=O)NC4, the inhibition was 99.7% (active). With N#CCCn1cc(C(=O)NCc2ccccc2)c(-c2ccccc2)n1 the inhibition was 37.1% (inactive). With Cc1cccc(N2C(=O)NC(=O)/C(=C/c3ccc([N+](=O)[O-])o3)C2=O)c1 the inhibition was 31.1% (inactive).
